Common to all, as to experiment: NCI-60 one-dose screen, 48 h (100 = growth as untreated, 0 = no growth, -100 = all killed)
Holding throughout (conditions): 10 µM unless noted

The test system of assay [1] is SR leukemia.
Assay [2] concerns RPMI-8226 leukemia.
Assay [3] deals with OVCAR-8 ovarian.
Assay [4] concerns OVCAR-5 ovarian.
Assay [5] has as its system OVCAR-4 ovarian.
The subject of assay [6] is SK-OV-3 ovarian.
Assay [7] has as its system IGROV1 ovarian.
The test system of assay [8] is OVCAR-3 ovarian.
Assay [9] relates to HS 578T breast.
For assay [10], the system named is NCI/ADR-RES ovarian.

Compounds without any hit were thinned out: in the full panel of roughly 83,000, 20% have a hit.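 The test compound was applied at a single concentration to cells in 96-well plates for 48 hours, and percent growth was recorded.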 Unmarked numbers belong to inactive results. Calls of active or inactive are those of the source. Rule for the calls: active = growth percent below 10; inactive = the rest.

Consider `O=C(O)CSCC(=O)Nc1cc(C(F)(F)F)ccc1Cl`, for which the growth in [1] is 96.1%; in assay [2], 106%; in assay [3] it was 107%; in assay [4], 104%; in [5], 119%; in assay [6], 109%. Further, the growth is 112% in assay [7], 113% in [8], 101% in [9] and 117% in [10].
Take `NC(=O)NCCO`: the growth in assay [1] was 96.2%; in [2] it was 101%; in assay [3], 99.8%; in [4] it was 106%; in assay [5] it was 110%; in [6], 110%. In addition, the growth is 105% in assay [7], 106% in assay [8], 94.2% in assay [9] and 97.7% in [10].
As to `CCCCCCCCNC(=O)C(C)C`, the growth is 102% in assay [1]; 99.1% in assay [2]; 109% in assay [3]; 97.9% in [4]; 96.9% in assay [5]; 105% in assay [6]. The growth in assay [7] is 107%; in assay [8], 109%; in [9], 97.1%; in [10], 117%.
With `Cc1ccc2nc(-c3ccc(N=Cc4ccccc4O)cc3)sc2c1`, the growth in assay [1] was 88.8%; in assay [2] it was 70.8%; in assay [3], 87.5%; in assay [4], 92.2%; in [5], 78.6%; in assay [6] it was 115%. Further, the growth is 64% in [7], 84.8% in assay [8], 102% in [9] and 77.7% in assay [10].
Turning to `COc1ccc(/C=N/NC(=O)COCC(=O)N/N=C/c2ccc(OC)cc2)cc1`, the growth was 96.7% in [1]; 101% in assay [2]; 104% in [3]; 108% in assay [4]; 90.5% in assay [5]; 108% in [6]. In addition, the growth in assay [7] is 110%; in [8] it was 108%; in assay [9] it was 114%; in assay [10], 112%.
For the compound `COc1cccc(C(=O)NNC(=O)c2cccc3ccccc23)c1`, the growth in assay [1] is 113%; in [2], 105%; in assay [3], 105%; in assay [4] it was 125%; in assay [5] it was 109%; in [6], 100%. For the same compound, the growth in [7] was 131%; in assay [8], 121%; in [9], 114%; in assay [10], 107%.
For `ClCC(Cl)[C@@H]1CC2C=CC1C2` (stereo not given in full), the growth was 112% in assay [1]; 104% in [2]; 96.2% in assay [3]; 110% in [4]; 104% in [5]; 111% in assay [6]. The growth was 114% in [7], 119% in assay [8], 108% in [9] and 105% in assay [10].
Regarding `N#Cc1ccc2nc[nH]c2c1`, the growth was 106% in assay [1]; 108% in assay [2]; 104% in [3]; 108% in assay [4]; 109% in assay [5]; 109% in assay [6]. For the same compound, the growth in assay [7] is 115%; in assay [8], 102%; in [9] it was 100%; in assay [10], 110%.
For `Cc1ccc(N)c(S(=O)(=O)O)c1`, the growth is 79% in [1]; 90.2% in assay [2]; 103% in assay [3]; 89% in assay [4]; 83.7% in assay [5]; 103% in [6]. The growth in assay [7] was 206%; in assay [8] it was 106%; in [9], 113%; in assay [10], 94.5%.
As to `CSc1nc2[nH]ncc2c(=O)[nH]1`, the growth in assay [1] is 95%; in [2], 119%; in [3], 106%; in assay [4], 97.7%; in assay [5], 123%; in assay [6] it was 107%. Moreover, the growth is 112% in [7], 97.3% in assay [8], 92% in assay [9] and 99.1% in assay [10].
Consider `CC(C)NC(=O)OCc1c(COC(=O)NC(C)C)c(-c2ccc(Cl)cc2)n2c1CCC2`, for which the growth in [1] is 2.94% (active); in assay [2], 93.4%; in assay [3] it was 63.3%; in assay [4], 85.1%; in assay [5], 48.9%; in assay [6], 40.8%. The growth was 70.3% in assay [7], 66% in [8], 73.6% in [9] and 46.5% in assay [10].
With `O=C1C=Cc2ccccc2/C1=C/c1[nH]c(=O)[nH]c1O`, the growth was 33% in assay [1]; 87.3% in assay [2]; 45.4% in assay [3]; 86.7% in assay [4]; 41% in assay [5]; 32.8% in assay [6]. For the same compound, the growth in assay [7] was 33.2%; in assay [8], -32.3% (active); in [9], -6.84% (active); in [10], 67.8%.
With `Nc1ccc2ccccc2c1-c1c(N)ccc2ccccc12`, the growth in assay [1] was 4.26% (active); in assay [2] it was 24.9%; in [3], 44%; in assay [4], 57.1%; in assay [5], 66%; in assay [6], 30.8%. Besides, the growth in assay [7] is 45.8%; in assay [8], 5.64% (active); in assay [9], 35.6%; in assay [10], 16.5%.
`CCCCN(C=S)CCCC`: the growth in [1] was 91.9%; in assay [2], 101%; in assay [3], 95%; in assay [4], 102%; in assay [5], 112%; in assay [6], 88.6%. Also, the growth is 107% in [7], 108% in assay [8], 97.1% in [9] and 107% in [10].
In the case of `COc1cc(C(=O)O)c(O)c(C(C)(C)C)c1`, the growth in assay [1] is 119%; in assay [2] it was 106%; in [3], 104%; in assay [4], 99.2%; in [5], 109%; in assay [6] it was 103%. The growth was 107% in assay [7], 104% in assay [8], 105% in [9] and 106% in assay [10].

These data come from PubChem BioAssay (NCI).
